In the library only some 4.7% were active in any assay of this set; here they are far more common.
HSF1 inh – HSF1 inhibition; actives 0.77% (n = 300,000); activity change, negative = inhibition, % at 7.5 µM (by protocol); NIH3T3-HGL HSE-luciferase, MG132-induced, luminescence 8 h; active compounds read low;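 active = more than half of replicate wells show activity change below -50%, luminescence cut by over half; inconclusive = some wells, but at most half, below -50%; inactive = no replicate well below -50%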;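 note: luciferase reports HSF-1 transcriptional activity via heat shock element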
TROY signal inh – TROY signaling inhibition; AID 1347056; actives 0.98% (n = 360,000); inhibition, % at 10 µM; Q293 LMP1-TROYcd NF-kB luciferase reporter, 4 h;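 active = compounds whose plate-normalised and pattern-corrected inhibition of the luciferase reporter signal at the single screening dose is 50% or more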
LMP1 NFkB inh – Epstein-Barr LMP1 NF-kappaB reporter inhibition; LMP1-induced NF-kappaB luciferase reporter cells, luminescence; inhibition, % at 12.5 µM; actives 0.69% (n = 350,000); AID 504558; in the data active = inhibition above about 41%; inconclusive = no clear call, values can overlap the other calls
HSP90 inh – HSP90 refolding inhibition in rabbit reticulocyte lysate. luciferase refolding luminescence, 3 h. inhibition, % at 5.6 µM. actives 0.91% (n = 290,000). AID 1789;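 active = inhibition above the screen-wide mean plus 3 SD, computed separately per campaign, cut at about 16% in these data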;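 note: inhibitors lower the luminescence because luciferase stays unfolded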
HSF1 activator – increases HSF-1 driven luciferase reporter signal | activation, % at 9 µM | actives 1.7% (n = 300,000) | NIH3T3-HGL HSF-1 luciferase reporter, MG132, 8 h; 100% = twice DMSO control signal;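 active = mean replicate activation of at least 50% with a set share of replicates each reaching 50%; inconclusive = only one of those two conditions met; inactive = mean below 50% and too few replicates reaching it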
TWEAK Fn14 block – blocks TWEAK-Fn14 interaction in a reporter cell assay; inhibition, % at 10 µM; AID 1159606; actives 2% (n = 360,000); TWEAK-stimulated Fn14 reporter cells, luciferase luminescence, 8 h; in the data active = inhibition above about 50%
Of the large screens only hits and unclear results are named; the others gave an inactive call.

CCOC(=O)c1sc(NC(=O)CNCc2ccccn2)c(C(=O)OCC)c1C	LMP1 NFkB inh 44
CN(CC1CCOCC1)C(=O)c1ccc2nc(Cc3cccc(Cl)c3)oc2c1	none
CC(=O)Nc1cc[n+](C(C)C(=O)c2ccc(Br)cc2)cc1 (stereo not given)	none
CCCC1NC(=O)c2cc3ccccc3cc2-n2c1nc1cc(F)ccc1c2=O (stereo not given)	none (no result: HSF1 inh, HSP90 inh, HSF1 activator)
O=C(O)CCC(=O)NCc1cn(-c2ccccc2)nc1-c1cccc(Br)c1	none
Cc1ccc(N2C=Nc3ccc(C)c4nc(C)cc2c34)cc1	none
COc1ncnc2c1ncn2CCCN1CCN(Cc2ccc(C)cc2)CC1	none (no result: HSF1 inh, HSP90 inh, HSF1 activator)
Brc1ccc2ncnc(Nc3ccc(N4CCOCC4)cc3)c2c1	TWEAK Fn14 block 59
C=C(C)COc1ccc2c(CC)cc(=O)oc2c1	none
O=C1c2ccccc2C(Nc2cccnc2)N1Cc1ccccc1 (stereo not given)	LMP1 NFkB inh 82
COc1ccc(C(NC(=O)C(C)C)c2ccc3cccnc3c2O)cc1 (stereo not given)	none
O=c1c(=O)n(CCO)n(CCO)c(=O)n1CCO	none (no result: HSF1 inh, HSP90 inh, HSF1 activator)
Cn1c(SCC(=O)Nc2nc3ccccc3s2)nnc1-c1ccccc1	none (no result: HSF1 inh, HSF1 activator)
CC1C/C(=C\c2cccnc2)C(=O)/C(=C/c2cccnc2)C1 (stereo not given)	TROY signal inh 52, LMP1 NFkB inh 92, TWEAK Fn14 block 103 (no result: HSF1 inh, HSF1 activator)
COc1ccccc1C=Cc1ccnc2ccccc12	none (no result: HSF1 inh, HSP90 inh, HSF1 activator)
COc1cc(C(=O)NCc2nnc(SCC(=O)N3CCC(C)CC3)o2)cc(OC)c1OC	none
COc1ccc(NS(=O)(=O)c2cc(NC(=O)c3cccc(OCc4c(C)noc4C)c3)ccc2OC)cc1	HSF1 activator 57
Cc1cccc(N2CCN(C(=O)C3CCN(S(=O)(=O)c4cccc5nsnc45)CC3)CC2C)c1 (stereo not given)	TWEAK Fn14 block 56
CN(C)S(=O)(=O)c1cccc(NC(=O)c2ccncc2)c1	none
Cc1ccc2oc(=O)c(/C=C(\O)c3ccccc3)nc2c1	none
COc1ccccc1CN1C(=O)CCC1(C)C(=O)NCc1cccnc1 (stereo not given)	none
COc1cc(/C=C(\C#N)C(=O)Nc2cccc3ncccc23)ccc1O	HSF1 activator 63 (no result: TROY signal inh, LMP1 NFkB inh, TWEAK Fn14 block)
O=C(Cn1ncc(Cl)c(Cl)c1=O)NC1CCCCC1	TWEAK Fn14 block 84 (no result: HSF1 inh, HSP90 inh, HSF1 activator)
O=S1(=O)CC(N2CCCC2)CN1Cc1cn(Cc2ccc(Cl)cc2)nn1 (stereo not given)	none (no result: HSF1 inh, LMP1 NFkB inh, HSP90 inh, HSF1 activator)
OC(CNCc1ccco1)Cn1c2ccc(Br)cc2c2cc(Br)ccc21 (stereo not given)	HSF1 activator 61
O=C(c1ccccc1)C1(c2ccccc2)OC1c1ccccc1 (stereo not given)	none (no result: HSF1 inh, HSP90 inh, HSF1 activator)
COCCCN1C(=O)C(CC(=O)NCC2CCCCC2)CC(C(=O)N(C(C)C)C(C)C)=C1C (stereo not given)	none (no result: HSF1 inh, LMP1 NFkB inh, HSP90 inh, HSF1 activator)
COc1ccc2nc(NC(=O)C3CCN(S(=O)(=O)c4cccc5nsnc45)CC3)sc2c1	TROY signal inh 61, TWEAK Fn14 block 97 (no result: HSF1 inh, HSF1 activator)
Nc1nc2c(ncn2[C@@H]2O[C@H](CNCc3ccc(Oc4cc(-n5cccn5)ncn4)cc3)[C@@H](O)[C@H]2O)c(=O)[nH]1	none (no result: HSF1 inh, LMP1 NFkB inh, HSP90 inh, HSF1 activator)
CC(=O)N(c1ccccc1)C(C(=O)c1ccccc1)c1ccccc1 (stereo not given)	none (no result: HSF1 inh, HSP90 inh, HSF1 activator)
Fc1ccc2[nH]c3c(N4CCN(c5ccccc5)CC4)ncnc3c2c1	TROY signal inh 76, LMP1 NFkB inh 50, TWEAK Fn14 block 102
CCOC(=O)N1CCC(NC(=O)CCC(=O)N2CCOc3ccccc32)CC1	TWEAK Fn14 block 64 (no result: TROY signal inh)
CCC/C=C/c1ccc(CN2C(C)C(=O)N(Cc3cn(CCC4OCCO4)nn3)CCS2(=O)=O)cc1 (stereo not given)	none (no result: HSF1 inh, HSP90 inh, HSF1 activator)
COc1ccc(-n2c(Cc3cccn3C)nnc2SCC(=O)Nc2ccccc2)cc1	none
O=C(/C=C/c1cccc([N+](=O)[O-])c1)NC(=S)Nc1ccccc1C(=O)O	none (no result: HSF1 inh, TROY signal inh, LMP1 NFkB inh, HSF1 activator, TWEAK Fn14 block)
COc1ccc(/C=C2\SC(=O)N(CCCC(=O)Nc3ccc(C(=O)O)cc3)C2=O)cc1	TROY signal inh 73, LMP1 NFkB inh 50, TWEAK Fn14 block 83 (no result: HSF1 inh, HSP90 inh, HSF1 activator)
COc1ccc(N(CC(=O)N2CCN(c3ccccc3)CC2)S(=O)(=O)c2ccccc2)cc1	none (no result: HSF1 inh, HSP90 inh, HSF1 activator)
CC(=O)NC1(C)CCC2CC1C(C)=NC2(C)C (stereo not given)	none (no result: HSF1 inh, LMP1 NFkB inh, HSP90 inh, HSF1 activator)
Cc1nc(-c2cccc(NC(=O)c3cccs3)c2)cs1	none
C[C@@H]1CN([C@H](C)CO)C(=O)CCCn2nncc2CO[C@H]1CN(C)C	none (no result: HSF1 inh, HSP90 inh, HSF1 activator)
Cc1ccccc1NC(=O)CNC(=O)N1CC(=O)Nc2ccccc21	none (no result: HSF1 inh, HSP90 inh, HSF1 activator)
CC1CC/C(=C\c2ccc3c(c2)OCO3)C(=O)/C1=C/c1ccc2c(c1)OCO2 (stereo not given)	HSF1 activator 87.1
COc1cccc(C(O)c2ncc(-c3cccc4ccccc34)[nH]2)c1 (stereo not given)	none (no result: HSF1 inh, LMP1 NFkB inh, HSP90 inh, HSF1 activator)
CC(C)(C)NC(=O)c1ccc2c(c1)N(CC(=O)N1CCCCC1)C(=O)C(C)(C)O2	HSF1 activator 66
CCC(CC)C(=O)N1CCCC(c2nc(-c3cccs3)no2)C1 (stereo not given)	none
CC(=O)O[C@H](CC(=O)O)C[N+](C)(C)C	LMP1 NFkB inh 59 (no result: HSP90 inh)
CC1(CC(=O)N/N=C/c2ccc(OCc3ccc(Cl)cc3Cl)cc2)OCCCO1	HSF1 activator 54
CC(C)C(Cl)=NOC(=O)Nc1ccc(F)cc1	TWEAK Fn14 block 51 (no result: HSF1 inh, HSP90 inh, HSF1 activator)
O=C(NCCOc1ccc(F)cc1)C1CCC(=O)N(Cc2ccc(Cl)cc2)C1 (stereo not given)	none (no result: HSF1 inh, HSP90 inh, HSF1 activator)
Cc1ccc(C2=NOC(=O)/C2=C\C=C\c2ccccc2)cc1	HSF1 activator 133
Clc1ccc(OCc2cc(-c3ccccc3)no2)c(Cl)c1	TWEAK Fn14 block 62.2
COc1ccc(-c2nnc(-c3cccs3)o2)cc1OC	HSF1 activator 60
Cc1ccc(-c2nc(-c3ccncc3)no2)cc1	none
C[C@H](CO)N1C[C@H](C)[C@@H](CN(C)C(=O)c2cccnc2)Oc2ncc(Br)cc2C1=O	none (no result: HSF1 inh, HSP90 inh, HSF1 activator)
CC(C)NC(=O)c1c(O)c2cccc3c2n(c1=O)CCC3	none
COc1ccc(OCCOC(=O)CNC(=O)c2ccc(F)cc2)cc1	none (no result: HSF1 inh, HSP90 inh, HSF1 activator)
COc1ccc2c(c1)C(c1ccc(C)o1)=NNC(c1ccccc1)=N2	LMP1 NFkB inh 43
O=C(NCCC1=CCCCC1)c1ccc([N+](=O)[O-])cc1	HSF1 activator 53
N/C(=N\OC(=O)c1ccc(Cl)c([N+](=O)[O-])c1)c1ccccn1	none
CC(C)CNC(=O)C1(C)CCCN1C(=O)c1cccnc1 (stereo not given)	none (no result: HSF1 inh, LMP1 NFkB inh, HSP90 inh, HSF1 activator)
Cn1c(CCN2CCCCC2)nc2cc(NC(=O)Nc3ccccc3)ccc21	HSF1 activator 57.5
COc1ccc(-c2cc(C(=O)Nc3ccc(Cl)cc3Cl)c3ccccc3n2)cc1OC	none
CCN(CC)S(=O)(=O)c1ccc2oc(C(=O)NCC3COc4ccccc4O3)c(C)c2c1 (stereo not given)	TWEAK Fn14 block 56

Source: PubChem BioAssay (several laboratories)
